# According to PubChem BioAssay (NCI):
# The panel holds about 79,000 compounds, 15% with a hit somewhere; the sample as a whole holds those more often. Values without a mark were called inactive. Calls of active or inactive are those of the source. Cut-off read from the data, not from the text of the source: active = growth inhibition above about 70%; inactive = the rest.
# Tests used:
# [1] = NCI Yeast Anticancer Drug Screen. Data for the rad50 strain (AID 155);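 note: 0% = growth of vehicle-only cultures of the same strain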; details: S. cerevisiae rad50 strain growth inhibition, hits give high values
# How it was run: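 Compounds were tested on a yeast strain with an engineered DNA damage repair alteration; the reported value is growth inhibition normalised to vehicle treatment.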
# [2] = NCI Yeast Anticancer Drug Screen. Data for the mec2-1 strain (AID 157); details: S. cerevisiae mec2-1 strain, hits give high values
# How it was run: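 mec2-1 yeast strain, carrying an alteration in DNA damage repair or cell cycle control, was exposed to compounds; growth inhibition was measured relative to vehicle-treated controls.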
# [3] = NCI Yeast Anticancer Drug Screen. Data for the sgs1 mgt1 strain (AID 161);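 note: 0% = growth of cultures given vehicle only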; details: S. cerevisiae sgs1 mgt1 strain, hits give high values
# How it was run: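 Percent growth inhibition was derived by comparing compound-exposed mutant yeast with vehicle-exposed cultures. The strain carries alterations in DNA damage repair.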
# [4] = NCI Yeast Anticancer Drug Screen. Data for the cln2 rad14 strain (AID 165);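 note: 0% = growth equal to vehicle treated cultures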; details: S. cerevisiae cln2 rad14 strain, hits give high values
# How it was run: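 Yeast carrying cln2 and rad14 alterations (cell cycle control and DNA damage repair) were exposed to compounds. Growth inhibition was measured against vehicle-treated controls.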
# [5] = NCI Yeast Anticancer Drug Screen. Data for the bub3 strain (AID 167); details: S. cerevisiae bub3 mutant strain, hits give high values
# How it was run: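 Growth of a checkpoint-deficient yeast mutant is measured after compound exposure. Values represent inhibition relative to vehicle.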
# [6] = NCI Yeast Anticancer Drug Screen. Data for the mlh1 rad18 strain (AID 175); details: S. cerevisiae mlh1 rad18 strain growth inhibition, hits give high values
# How it was run: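 Growth inhibition of the yeast strain was measured after compound exposure and expressed relative to vehicle-treated controls. The strain carries defined defects in DNA damage repair.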
# [7] = at 5.0 µM (retest, dose inferred, filed as 0.5)
# [8] = at 50.0 µM (retest, dose inferred, filed as 5.0)
SMILES,"growth inhibition [1, 7]","growth inhibition [1, 8]",growth inhibition ([1]; at 50.0 µM),"growth inhibition [2, 7]","growth inhibition [2, 8]",growth inhibition ([2]; at 50.0 µM),"growth inhibition [3, 7] [%]","growth inhibition [3, 8]",growth inhibition ([3]; at 50.0 µM),"growth inhibition [4, 7]","growth inhibition [4, 8]",growth inhibition ([4]; at 50.0 µM),"growth inhibition [5, 7]","growth inhibition [5, 8]",growth inhibition ([5]; at 50.0 µM),"growth inhibition [6, 7]","growth inhibition [6, 8]",growth inhibition ([6]; at 50.0 µM)
COC(=O)c1ccc(CSc2ccc(OC)cc2)cc1,16%,84% (active),88.5% (active),-14%,75% (active),83.2% (active),8,92% (active),88.3% (active),2%,83% (active),80.9% (active),1%,80% (active),85.2% (active),-21%,91% (active),85.3% (active)
O=C(/C=C/c1cccnc1)c1cc(Cl)ccc1O,3%,61%,86.9% (active),3%,40%,23.9%,-3,22%,56.9%,1%,24%,26.6%,1%,71% (active),5.2%,5%,48%,42.5%
CCC1(CC(=O)O)OCCc2c1[nH]c1c(C)c(Cl)ccc21 (configuration not stated),10%,99% (active),95.7% (active),1%,99% (active),98.1% (active),2,97% (active),97.8% (active),-2%,96% (active),97.2% (active),-4%,96% (active),95.8% (active),-1%,97% (active),97.5% (active)
O=C(Nc1cccc(Cl)c1)OCCOC(=O)Nc1cccc(Cl)c1,30%,99% (active),99.5% (active),3%,99% (active),99.2% (active),22,100% (active),99.3% (active),2%,98% (active),98.4% (active),-4%,99% (active),99.4% (active),4%,98% (active),98.9% (active)
O=C(NCCCN1CC2CCCC2C1)C(C1CCCCC1)C1CCCCC1 (configuration not stated),-5%,94% (active),99.6% (active),-12%,76% (active),99.5% (active),-9,92% (active),99.5% (active),0%,98% (active),99.2% (active),-22%,99% (active),99.5% (active),-3%,96% (active),99.5% (active)
C=CCOC(=O)OCCCO,0%,-3%,91.7% (active),-1%,-1%,99.2% (active),2,-1%,97.2% (active),-5%,2%,95.8% (active),-1%,-3%,98.8% (active),-1%,-1%,95.5% (active)
CCN=C(N)Nc1nc(-c2ccc(Cl)cc2)cs1,10%,99% (active),98.8% (active),0%,99% (active),96.8% (active),8,99% (active),91.8% (active),9%,99% (active),76.3% (active),7%,98% (active),96.3% (active),9%,99% (active),96.8% (active)
CC1C(=O)C(Br)CC2C1(C)CCC1C2(C)CCC2(C)C3CC(C)(C)CCC3(C)CCC12C (configuration not stated),6%,-1%,25.7%,5%,3%,6.25%,8,-13%,4.2%,7%,6%,64.5%,6%,5%,85% (active),-2%,0%,0.3%
Oc1cc(-[n+]2ccc3ccccc3c2)c(O)c2ccccc12,10%,70% (active),44.2%,-1%,27%,39.2%,11,45%,15.6%,-4%,-10%,-20.8%,24%,72% (active),64.5%,16%,46%,54.1%
CC(=O)/C(=C\c1cccc(Cl)c1)C(=O)CCN(C)C,24%,29%,14.8%,20%,33%,28.8%,20,29%,50.5%,25%,29%,21.4%,13%,34%,4.4%,23%,40%,25.1%
O=C(Nc1cc(Cl)ccc1Cl)Nc1ccc(Cl)cc1C(=O)c1ccccc1,98% (active),99% (active),84.9% (active),97% (active),98% (active),91.6% (active),27,95% (active),88.9% (active),73% (active),92% (active),88% (active),71% (active),87% (active),79.3% (active),100% (active),99% (active),88.2% (active)
CC1=C(C(=O)Nc2ccc(Cl)c(Cl)c2)C(c2ccco2)C(C(=O)Nc2ccc(Cl)c(Cl)c2)=C(C)N1,41%,41%,88.7% (active),22%,22%,87.7% (active),-4,-4%,89.3% (active),24%,24%,88.2% (active),10%,10%,89% (active),36%,36%,87.6% (active)
O=c1c2cc(Cl)ccc2[nH]c2cc(O)cc(O)c12,-18%,25%,70.5% (active),-43%,3%,-12.4%,-9,11%,21.5%,-15%,16%,11.9%,-13%,39%,15.1%,-20%,45%,15.9%
CCCCN(CCCC)CC(=O)c1ccc2cc(Cl)c3ccccc3c2c1,20%,91% (active),95.3% (active),23%,93% (active),95.5% (active),56,90% (active),95.8% (active),7%,90% (active),92.7% (active),18%,91% (active),95.3% (active),31%,84% (active),94.7% (active)
OCc1c2c(cc3c1CC1(C3)Cc3cc4c(c(CO)c3C1)CCC4)CCC2,30%,94% (active),8.5%,19%,97% (active),24.3%,22,98% (active),27.1%,10%,97% (active),46.4%,18%,97% (active),52.8%,27%,94% (active),27.4%
CCO/N=C1\CCCCC1SS(=O)(=O)O (configuration not stated),-5%,11%,40.5%,7%,17%,-14.1%,-6,20%,31.8%,0%,7%,15.2%,5%,22%,8.2%,-1%,4%,31.9%
OCCN=C1c2ccccc2C2C(c3ccccc31)C1c3ccccc3C(=NCCO)c3ccccc3C21 (configuration not stated),-9%,13%,46.8%,-4%,-8%,29.8%,6,6%,37.4%,4%,18%,31.1%,-6%,6%,40.5%,3%,47%,82% (active)
CCOC(=O)CC(O)(CCc1ccccc1)c1ccccc1 (configuration not stated),-5%,6%,25.4%,1%,2%,54.8%,-14,22%,-2.1%,-1%,-14%,-18.2%,14%,40%,21.1%,-1%,45%,9.95%
N#CCN1CCCCCc2ccccc21,-4%,-3%,-26.6%,0%,-18%,-12.7%,-29,-29%,-3.15%,9%,-1%,11.2%,-14%,-32%,-3.2%,-18%,-18%,-7.65%
